Pf Dd2 growth: qHTS Primary assay for Inhibitors of Plasmodium falciparum Dd2 growth in vitro. AID 1347417, 2020. Potency, µM (doses to about 28.9 µM), hits mostly inhibitors. actives 4.3% (n = 120,000). P. falciparum Dd2 growth, SYBR Green, 72 h; active = well fitted inhibition curve with a large enough effect; also: nearly all actives have a fitted effect of over 65% in size
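Readout: SYBR Green fluorescence, 485 nm excitation, 535 nm emission, after ~16 h lysis at 37C. Before that, Dd2-infected red cells (2.5% hematocrit) grew 72 h with compound, 29 uM top final concentration.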
Each line names hits and unclear results; the compound was inactive in the other large screens. The sample as a whole holds a higher share of hits than the screen did.

CCOC(=O)c1c(NC(=O)c2ccc(F)cc2)sc2c1CCC(CC)C2 (centres undefined)	none
O=C(Cn1nc2c(cc1=O)CCCCC2)Nc1nccs1	none
COc1ccc2c(c1)c(CN1CC[C@H](CO)[C@H](N(C)C)C1)cn2C(C)C	none
CC(C)n1ccnc1CN1CCC2(CCCO2)CCC1=O (centres undefined)	none
Cc1ccccc1-c1nccn2c(C3CN(Cc4ccc(O)cc4)C3)ncc12	Pf Dd2 growth 11µM
CCN(C)C(=O)CCc1c(C)nn(-c2cccc(C)c2)c1Oc1ccccc1	none
COc1ccc(-c2cnc([C@@H]3COCCN3Cc3ccncc3)[nH]2)cc1	none
Cc1cc(C)cc(N2CCC(NC(=O)c3ccc4[nH]ccc4c3)C2=O)c1 (centres undefined)	none
CCC(C)(C)C(=O)N1CCC(N2CC3CC(C2)[C@H]2CCCC(=O)N2C3)CC1 (some centres undefined)	none
FC(F)(F)CN1C2CCC1CN(c1nccc(Nc3ccccc3Cl)n1)C2	Pf Dd2 growth 8.9µM
O=C(c1cccs1)N1CCC2(CC1)N=C(c1ccc(Cl)cc1)NO2	none
Cc1cnc(-c2ccccc2)n1CCNC(=O)NCc1ccccc1	none
CCOc1ccccc1NC(=O)c1c(NCc2ccc(OC)c(OC)c2OC)sc2c1CCC(C)C2 (centres undefined)	none
CC(C)S(=O)(=O)CCNc1nccc(-c2cccnc2)n1	none
O=C(Nc1cccn2nc(C3CCC3)nc12)c1cccc(C(F)(F)F)c1	Pf Dd2 growth 4.5µM
COc1ccccc1NC(=O)c1cc2c(n1C)CCN(Cc1ccc(F)cc1)C2	none
CC(C)c1nncn1C1CCN(S(=O)(=O)Cc2ccc(Cl)cc2)CC1	none
COCCN(C)C(=O)c1cn(C2CNC2)nn1	none
COCC(=O)N1CCCC(C(=O)NCCNc2ncccc2C)C1 (centres undefined)	none
NC(=O)CN1C(=O)CO[C@H]2CN(Cc3ccc(Cl)cc3)C[C@H]21	none
CCOc1ccc(CN2C(=O)c3ccccc3Sc3ccc(C(=O)NC)cc32)cc1	none
COc1cccc(C2C(C(=O)Nc3ccc(Cl)cc3)=C(C)Nc3nc4ccccc4n32)c1 (centres undefined)	none
CC1=C[C@@H](CNC(=O)c2ccccn2)[C@H](C(C)C)C[C@H]1CC(=O)N1CCN(C)CC1	Pf Dd2 growth 11µM
CCN1c2cc(C(=O)Nc3cccc(OC)c3)ccc2C(=O)N2CCCCCC21 (centres undefined)	none
CN1CCC(N2CCOC[C@H]2c2ncc(C(C)(C)C)[nH]2)CC1	none
O=C1CC(c2ccccc2)N(C(=O)CNC(=O)c2n[nH]c3ccccc23)CCCCCN1 (centres undefined)	none
O=C(NC1CC(c2nnc(CO)n2C2CC2)C1)c1cccn2cnnc12 (centres undefined)	none
O=C(N[C@H](Cc1ccncc1)C1CC(O)C1)c1cccn1C1CC1 (some centres undefined)	none
CCOC(=O)c1c(S(=O)(=O)N2CCCC(C(=O)Nc3cc(C)ccn3)C2)c(C)n(C)c1C (centres undefined)	none
CC(C)c1ccc(CN(Cc2ccco2)c2cnc(S(C)(=O)=O)nc2C(=O)Nc2ccc(F)cc2)cc1	Pf Dd2 growth 11µM
Cc1sc2ccn(Cc3ccc(F)cc3)c(=O)c2c1C(=O)NCCCN1CCOCC1	none
O=C(NC1CCN(c2cc(C(F)(F)F)ncn2)CC1)c1cccc(Cl)c1	none
COc1ccc2c(c1)c(=O)c(C(=O)c1ccc(Cl)cc1)cn2CC(=O)Nc1ccc2c(c1)OCO2	none
Cc1cc(C)c(NC(=O)CN2C(=O)C3(SCC(=O)N3c3ccc(F)cc3)c3ccccc32)c(C)c1 (centres undefined)	Pf Dd2 growth 10µM
CCCC(=O)N1CCC2CC(=O)NCCC2C1 (centres undefined)	none
CCNC(=O)N1CCC(c2noc(COCCOC)n2)CC1	none
COc1ccc(NC(=O)Cn2ccn3nc4c(c3c2=O)CCCCC4)cc1	none
O=C(NC1(CN2CCOCC2)CCCC1)c1ccc(C2CCCNC2)cc1 (centres undefined)	none
COCCn1c(SCC(=O)c2ccc(C)cc2)nc2cc(C(=O)NC3CCCC3)ccc2c1=O	none
CCOC(=O)c1c(C)oc2nc(C)nc(NCCc3ccc(S(N)(=O)=O)cc3)c12	none
C[C@]1(CO)C2CC[C@@H](O)[C@@H](CC(=O)N3CCCC3)[C@]2(C)CC[C@H]1OC(=O)Nc1cccc(F)c1 (some centres undefined)	none
CC(C)NC(=O)N1CCN(C(=O)c2cccs2)[C@H](C(=O)N[C@@H](Cc2cccnc2)C(N)=O)C1	none
Cc1nn(CC(=O)NCc2ccc(N(C)C)cc2)c(=O)c2nc(C(C)C)sc12	none
CNC(=O)Nc1ccc(C2(C(=O)N3CCN(c4ccc(Cl)cc4)CC3)CCC2)cc1	none
O=C(Cn1ccn2nc(-c3ccc(F)cc3)c(CO)c2c1=O)Nc1ccc2c(c1)OCO2	none
COc1ccc(CNC(=O)CC[C@]23CC[C@](C)(O)C[C@H]2C(C)(C)C[C@@H]3NC(=O)CC(C)(C)C)cc1	none
CCOc1ccc(NC(=O)c2c(NCc3sccc3C)sc3c2CCCCC3)cc1	Pf Dd2 growth 11µM
Cc1ccc(OCCSc2nc3ccc(NC(=O)c4ccc(F)cc4)cc3s2)cc1	none
COc1ccc(-c2nc(C)nc3c2CN(C(=O)c2ccccn2)CC3)cc1	none
CC(=O)N1CC2(CCCCN2Cc2ccc(Cl)cc2)Cc2ccccc21 (centres undefined)	none
O=C(O)CCCC(=O)N1CCN2C(=O)c3cc(-c4ccco4)ccc3NC(=O)[C@@H]2C1	none
Cn1cc(-c2cn[nH]c2)c2nc(COc3ccccc3)cn2c1=O	none
CC(=O)Nc1ccc(CN2CCc3nc(C(C)C)nc(-c4ccc(Cl)cc4)c3CC2)cc1	Pf Dd2 growth 1.1µM
COc1ccc(-c2cc(N3CCC(NC(=O)c4ccc(F)cc4F)C3)n[nH]2)cc1 (centres undefined)	none
O=C(NCC1CCN(c2cc(-c3ccc(Cl)cc3)[nH]n2)CC1)c1ccc[nH]1	none
CCOc1cccc(C2Nc3ccccc3-c3cc(C)nn32)c1O (centres undefined)	Pf Dd2 growth 1µM
CCN(Cc1cccc(OCCO)c1)CC1CCCN(CCc2cccc(OC)c2)C1 (centres undefined)	Pf Dd2 growth 10µM
CN1CCC(C(=O)N2C3CCC2CN(Cc2cccnc2)C3)CC1	none
O=C(N[C@H]1CCN2C(=O)c3cc(-c4ccc(F)cc4F)ccc3NC(=O)[C@H]12)c1cnccn1	none
CC1=C[C@@H](CNC(=O)C(C)(C)C)[C@H](C(C)C)C[C@H]1CC(=O)N1CCN(c2ccccn2)CC1	none
Cc1noc(C)c1-c1cc2c(c(-c3ccccc3)c1)C(=O)N(C)C2	none
CC(C)C(=O)Nc1ccc2nc(SCC(=O)N3CCOCC3)sc2c1	none
CCCCc1cn(C[C@H]2CC3CCN2C[C@@H]3C(=O)NCc2ccco2)nn1 (some centres undefined)	none
CC(C)NC(=O)C1c2ccccc2C(=O)N(C2CCCC2)C12CCCC2 (centres undefined)	none
NC(=O)CCN1CCc2onc(-c3ccccc3F)c2C1	none
COc1ccc(-c2nnc(SCc3cccc(Cl)c3)o2)cc1	none
CCc1ccccc1Nc1nn2c(=O)c3ccc(C(=O)NCc4cccs4)cc3nc2s1	Pf Dd2 growth 14µM
O=C(C1CCCC1)N1CCn2c(nn(-c3ccncc3)c2=O)C1	none
COc1cc(-c2onc(C)c2C(=O)NCCCc2ccccc2)cc(OC)c1OC	Pf Dd2 growth 11µM
Cc1cc(-c2nc3ncccc3o2)ccc1NC(=O)COc1cc(C)c(Cl)c(C)c1	none
Cc1ccc(C(CC(=O)NC(C)C)c2cn(C)c3ccccc23)cc1 (centres undefined)	none
COc1ccc(NC(=O)c2ccc(-c3nnc4ccc(NC(=O)C5CCC5)cn34)cc2)cc1	Pf Dd2 growth 1µM
Cc1ccc(C(C)(C)C)c(OCC(=O)NCCc2nc3ccccc3[nH]2)c1	none
O=C(NCCN1CCOC1=O)c1cn(CCC2CCCCN2)nn1 (centres undefined)	none
O=C(Nc1ccc(F)cc1)N[C@H]1[C@H](O)[C@@H](N2CCCC2)[C@@H]2OC[C@H]1O2	none
Cc1cc(NC(=O)CCCn2c(C)c3cnn(-c4ccccc4)c(=O)c3c2C)ccc1Br	Pf Dd2 growth 11µM

Source: PubChem
